“And” between values parts separate entries of the source, which are not always exact repeats. Identical values can stand only once. Inconclusive results are not listed. More than one record can exist for a structure, and the calls need not agree. The source made the active and inactive calls. How the source made its calls, unless noted: active means hit-call score of the fitted dose curve at least 0.9, where 1 is the maximum; inactive means score below 0.9.
What was measured:
[1] = CCTE_Simmons_MITO_max_resp_rate: CCTE's HepG2 Seahorse XF Respirometric Screening Assay at Maximal Respiratory State [uncoupled], Simmons Lab (AID 2284002); details: actives raise or lower the signal
How it was run: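 HepG2, Seahorse XF96, maximal OCR post-FCCP. Cpd 125 nM–100 uM final (7 conc), n=3 biological. Kinetic reads every 6 min (3 min mix/3 min measure) over 72 min; fit bidirectional vs DMSO.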

[2] = CCTE_Harrill_HTTr_Viability_MCF7: CCTE's 6-hour Cell Viability Assessment for the High-Throughput Transcriptomics (HTTr) Platform, in MCF-7 cells cultured in DMEM + 10% fetal bovine serum, Harrill Lab (AID 2284010)
How it was run: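 PI exclusion, high-content imaging; 8-pt dilution series, 6 h exposure; bidirectional fit vs DMSO (neg. ctrl/baseline); gain of signal = loss of membrane integrity.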

[3] = CCTE_Harrill_HTTr_Apoptosis_MCF7: CCTE's 6-hour Apoptosis Assessment for the High-Throughput Transcriptomics (HTTr) Platform, in MCF-7 cells cultured in DMEM + 10% fetal bovine serum, Harrill Lab (AID 2284011)
How it was run: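 Read-out: CellEvent Caspase 3/7 Green signal by high content imaging, gain-of-signal indicating apoptosis. MCF-7 cells, DMEM + 10% FBS, eight-point dilution series, 6 h exposure. Curves fitted bidirectionally relative to DMSO negative control.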

[4] = CCTE_Harrill_HTTr_CellCount_MCF7: CCTE's Cell Proliferation Assessment for the High-Throughput Transcriptomics (HTTr) Platform, Harrill Lab (AID 2284012; active means hit-call score of the fitted dose curve at least 0.9, where 1 is the maximum;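 further: count of Hoechst-stained nuclei per well by high-content imaging in MCF-7 cells; cells exposed to compound for six hours; intended direction is loss of nuclei count meaning fewer cells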)
How it was run: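 Readout: Hoechst nuclear count by high-content imaging. MCF-7, 8-point dilution series, 6 h exposure. Bidirectional fit vs DMSO baseline.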

[5] = CCTE_Simmons_MITO_viability: CellTiter-Glo Viability Assessment for CCTE's HepG2 Seahorse XF Respirometric Screening Assay [post-hoc], Simmons Lab (AID 2284007; active means hit-call score of the fitted dose curve at least 0.9, where 1 is the maximum;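 on AC50: cells exposed to chemical for 90 min before the ATP read; actives lower ATP signal relative to DMSO baseline meaning reduced viability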)
How it was run: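 Luciferase-coupled ATP luminescence, single endpoint. HepG2, post-respirometry. Compound 125 nM–100 uM final, 7 conc., 90 min. n=3 biological, technical singles. DMSO vehicle/baseline; dichlone 10 nM–100 uM, 8 conc., as positive control.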

[6] = CCTE_Shafer_MEA_acute_spike_number: CCTE's Neural Acute Assay for Total Number of Spikes, Shafer Lab (AID 2284008);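 on AC50: curve fitted for decrease in spike count so AC50 reflects inhibitors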
How it was run: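 Rat cortical cultures, DIV 13/15, 37 C. 40 min baseline rec, cpd 0.03-40 uM, 40 min post-dose rec. Band-pass 300-5000 Hz, spike threshold 8x rms; % change in spike count per well, DMSO neg ctrl, loss-of-signal fit.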

[7] = CCTE_Shafer_MEA_acute_firing_rate_mean: CCTE's Neural Acute Assay for Mean Firing Rate, Shafer Lab (AID 2284009);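 further: analyzed for loss of signal so actives lower firing rate relative to DMSO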
How it was run: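 Primary rat cortical neurons on 16-electrode MEA wells were exposed on DIV 13 or 15 to compound (0.03-40 uM). Spike counts per recording time, averaged over electrodes, were compared between 40-min baseline and 40-min post-exposure recordings as percent change.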

[8] = CCTE_Shafer_MEA_acute_burst_number: CCTE's Neural Acute Assay for Single-Electrode Bursts, Shafer Lab (AID 2284013)
How it was run: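 Primary rat cortical neurons on 16-electrode MEA wells, DIV 13 or 15, exposed to compound (0.03-40 uM; ≥3 wells); 40-min recordings at 37 C before and after treatment. Burst count expressed as percent change from baseline, DMSO as negative control.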

[9] = molecular target: Ratio of Nucleoli Translocation and Cytoplasm, AR (gene 367) (UniProt P10275); assay: UPITT_HCI_U2OS_AR_TIF2_Nucleoli_Cytoplasm_Ratio_Agonist: University of Pittsburgh U2OS Androgen Receptor-Transcriptional Intermediary Factor 2 (AR-TIF2) Agonism High Content Imaging Assay for Ratio of Nucleoli Translocation and Cytoplasm (AID 2284000; active means hit-call score of the fitted dose curve at least 0.9, where 1 is the maximum;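 further: hits raise the red nucleolar to cytoplasm ratio above vehicle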)
Source text: UPITT_AR_TIF2_PPIB is a cell-based, high-content imaging assay that uses U2OS, a human osteosarcoma cell line, expressing a human androgen receptor fused to red fluorescent protein and the coactivator TIF2 fused to green fluorescent protein. UPITT_HCI_U2OS_AR_TIF2_Nucleoli_Cytoplasm_Ratio_Agonist is one of four assay components measured from the UPITT_AR_TIF2_PPIB assay. It is designed to make measurements of the ratio of red fluorescence localized in the nucleolar region of the cell nucleus to red fluorescence localized in the cytoplasm as detected with high-content fluorescent imaging.Data from the assay component UPITT_HCI_U2OS_AR_TIF2_Nucleoli_Cytoplasm_Ratio_Agonist was analyzed into 1 assay endpoint. This assay endpoint, UPITT_HCI_U2OS_AR_TIF2_Nucleoli_Cytoplasm_Ratio_Agonist, was analyzed in the positive analysis fitting direction relative to DMSO as the baseline of activity. Using a type of binding reporter, measures of receptor for gain-of-signal activity can be used to understand the binding at the pathway-level as it relates to the gene AR.
Daughter plates containing 2 uL of 10 mM compounds in DMSO were prepared and replicated from the 384-well Library of Pharmacologically Active Compounds (LOPAC) master plates using the Bravo outfitted with a 384-well transfer head. Aluminum adhesive plate seals were applied with an Abgene Seal-IT 100 (Rochester, NY) plate sealer, and the plates were stored at -20 C in a Matrical MatriMinistore (Spokane, WA) automated compound storage and retrieval system. For screening, LOPAC daughter plates were withdrawn from -20C storage, thawed to ambient temperature, centrifuged 1-2 min at 50 g, and the plate seals were removed before the transfer of 98 uL of serum-free tissue culture medium (SFM) into wells using the BioTek Microflo liquid handler (BioTek, Winooski, VT) to generate a 200 uM intermediate stock concentration of library compounds (2.0% DMSO). The diluted compounds were mixed by repeated aspiration and dispensation using a 384-well P30 dispensing head on the Evolution P3 (EP3) liquid handling platform (PerkinElmer, Waltham, MA) and then 5 uL of diluted compounds was transferred to the wells of assay plates. In the LOPAC screen, compounds were individually tested at a final concentration of 20 uM (0.2% DMSO). After the diluted compounds had been transferred from the daughter plates to the primary HCS assay plates, aluminum adhesive plate seals were applied and the diluted daughter plates were stored frozen at -20C. To confirm active compounds identified in the primary screen, we withdrew the LOPAC daughter plates containing the 200 uM intermediate concentration of library compounds (2.0% DMSO) from -20C storage, thawed them to ambient temperature, centrifuged them for 1-2 min at 50 g, and removed the plate seals. A work list was generated to direct the Multiprobe Janus liquid handling platform (PerkinElmer) to cherry pick 75 uL from the wells of the diluted daughter plates that were flagged active in the primary screen and to reformat these into a 384-well plate hit confirmation daughter plate. Five microliters of primary HCS active compounds was then transferred into triplicate wells of assay plates using a 384-well P30 dispensing head on the Evolution P3 (EP3) liquid handling platform (PerkinElmer). […] Daughter plates containing 2 uL of the serially diluted compounds in DMSO were prepared and replicated from the 384-well serial dilution master plates using the Bravo outfitted with a 384-well transfer head. Aluminum adhesive plate seals were applied and plates were stored at -20C. For testing in the bioassays, daughter plates were withdrawn from -20C storage, thawed to ambient temperature, centrifuged for 1-2 min at 50 g, and the plate seals were removed before the transfer of 38 uL of SFM into wells using the BioTek Microflo liquid handler (BioTek) to generate an intermediate stock concentration of library compounds ranging from 1.95 to 500 uM (5.0% DMSO). […]

[10] = molecular target: Ratio of Nucleoli Translocation and Cytoplasm, AR (gene 367) (UniProt P10275); assay: UPITT_HCI_U2OS_AR_TIF2_Nucleoli_Cytoplasm_Ratio_Antagonist: University of Pittsburgh U2OS Androgen Receptor-Transcriptional Intermediary Factor 2 (AR-TIF2) Antagonism High Content Imaging Assay for Ratio of Nucleoli Translocation and Cytoplasm (AID 2283999; active means hit-call score of the fitted dose curve at least 0.9, where 1 is the maximum;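 further: antagonists lower the DHT-driven ratio of nucleolar to cytoplasmic red signal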)
How it was run: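 Read-out is the ratio of nucleolar to cytoplasmic AR-RFP fluorescence, imaged by high-content microscopy in U2OS cells coexpressing TIF2-GFP. Single-point 20 uM screen, triplicate confirmation, then 0.195–50 uM dose response; activity referenced to DHT baseline.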

Sequence of Ratio of Nucleoli Translocation and Cytoplasm, AR (gene 367) (P10275 whole entry, looked up, the tested form may be a part): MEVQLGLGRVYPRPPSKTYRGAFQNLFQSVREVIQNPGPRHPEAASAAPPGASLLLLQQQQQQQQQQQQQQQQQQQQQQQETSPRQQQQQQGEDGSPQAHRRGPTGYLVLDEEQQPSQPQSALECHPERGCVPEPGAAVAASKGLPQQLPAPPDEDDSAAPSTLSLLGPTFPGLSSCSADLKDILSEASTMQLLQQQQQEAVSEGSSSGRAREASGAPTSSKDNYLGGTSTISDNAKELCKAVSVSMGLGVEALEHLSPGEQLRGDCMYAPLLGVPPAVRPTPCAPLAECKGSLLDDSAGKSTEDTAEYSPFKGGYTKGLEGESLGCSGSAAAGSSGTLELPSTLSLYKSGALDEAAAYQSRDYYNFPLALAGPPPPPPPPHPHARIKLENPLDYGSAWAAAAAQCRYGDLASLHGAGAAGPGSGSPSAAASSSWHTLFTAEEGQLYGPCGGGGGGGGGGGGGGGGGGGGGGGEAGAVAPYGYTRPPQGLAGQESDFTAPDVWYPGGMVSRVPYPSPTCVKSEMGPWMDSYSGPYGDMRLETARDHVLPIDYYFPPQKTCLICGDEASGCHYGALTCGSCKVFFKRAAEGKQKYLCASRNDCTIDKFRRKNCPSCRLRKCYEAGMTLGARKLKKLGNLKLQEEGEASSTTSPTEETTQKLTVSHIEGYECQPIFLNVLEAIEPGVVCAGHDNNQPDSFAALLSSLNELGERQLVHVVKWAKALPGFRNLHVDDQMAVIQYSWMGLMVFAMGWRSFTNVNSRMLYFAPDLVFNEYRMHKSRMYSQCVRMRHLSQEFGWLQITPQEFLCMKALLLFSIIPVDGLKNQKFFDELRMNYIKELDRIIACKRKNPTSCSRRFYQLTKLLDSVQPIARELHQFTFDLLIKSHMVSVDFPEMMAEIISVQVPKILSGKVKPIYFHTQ

C[C@]12CCC(=O)C=C1CC[C@@H]1[C@@H]2CC[C@@]2(C)[C@H]1CC[C@]2(C)O
outcome [1]: inactive
outcome [2]: inactive
outcome [3]: inactive
outcome [4]: inactive

N#Cc1ccc(N(CC(N)=O)CC(F)(F)F)cc1C(F)(F)F
outcome [1]: inactive
outcome [5]: inactive
outcome [2]: inactive
outcome [3]: inactive

CCC(C)(CC)c1cc(NC(=O)c2c(OC)cccc2OC)on1
outcome [6]: inactive
outcome [7]: inactive
outcome [2]: inactive
outcome [3]: inactive
outcome [4]: inactive
outcome [8]: inactive

CC(C)(c1ccccc1)c1ccc(O)cc1
AC50 [1]: 37.7 µM (active)
outcome [5]: inactive
outcome [2]: inactive
outcome [3]: inactive
outcome [4]: inactive

O=C(N[C@H]1CN2CCC1CC2)c1cc2ccoc2cn1
outcome [9]: inactive
outcome [6]: inactive
outcome [7]: inactive
outcome [2]: inactive
outcome [3]: inactive
outcome [4]: inactive
outcome [8]: inactive

O=C(O)C(F)(F)C(F)(F)C(F)(F)C(F)(F)C(F)(F)C(F)(F)C(F)(F)C(F)(F)F
outcome [1]: inactive
outcome [5]: inactive
outcome [2]: inactive
outcome [3]: inactive
outcome [4]: inactive

C=CC(=O)NCNC(=O)C=C
outcome [10]: inactive
outcome [9]: inactive
outcome [2]: inactive
outcome [3]: inactive

NS(=O)(=O)C(F)(F)C(F)(F)C(F)(F)C(F)(F)C(F)(F)C(F)(F)C(F)(F)C(F)(F)F
outcome [10]: inactive
AC50 [9]: 32 µM (active)
outcome [1]: inactive
outcome [5]: inactive
outcome [2]: inactive
outcome [3]: inactive

CCOC(=O)C(O)(c1ccc(Cl)cc1)c1ccc(Cl)cc1
outcome [10]: inactive
AC50 [9]: 70.3 µM (active)
outcome [2]: inactive
outcome [3]: inactive
outcome [4]: inactive

CCCCCCCCOC(=O)c1ccccc1C(=O)OCCCCCCCC
outcome [10]: inactive
outcome [2]: inactive
outcome [3]: inactive
outcome [4]: inactive

Oc1c(Cl)c(Cl)c(Cl)c(Cl)c1Cl
AC50 [1]: 16.2 µM (active)
AC50 [5]: 6.35 µM (active)
outcome [2]: inactive
outcome [3]: inactive
outcome [4]: inactive

CC(C)(O)C(=O)Nc1ccc([N+](=O)[O-])c(C(F)(F)F)c1
AC50 [1]: 50 µM (active)
outcome [5]: inactive
outcome [2]: inactive
outcome [3]: inactive

C[C@]12CCC(=O)C=C1CC[C@@H]1[C@@H]2CC[C@]2(C)C(=O)CC[C@@H]12
outcome [1]: inactive
outcome [5]: inactive

CC1=C2C[C@H]3[C@@H](CC=C4C[C@@H](O)CC[C@@]43C)[C@@H]2CC[C@]12O[C@@H]1C[C@H](C)CN[C@H]1[C@H]2C
outcome [10]: inactive
outcome [9]: inactive
outcome [2]: inactive
outcome [3]: inactive
outcome [4]: inactive

CCSC(=O)N(CC)C1CCCCC1
outcome [1]: inactive
outcome [5]: inactive
AC50 [6]: 20 µM (active)
AC50 [7]: 20 µM (active)
outcome [2]: inactive
outcome [3]: inactive
outcome [4]: inactive
outcome [8]: inactive

ClC(Cl)=C(c1ccc(Cl)cc1)c1ccc(Cl)cc1
outcome [6]: inactive
outcome [7]: inactive
outcome [2]: inactive
outcome [3]: inactive
outcome [4]: inactive
outcome [8]: inactive

c1cc2ccc3cccc4ccc(c1)c2c34
outcome [10]: inactive
outcome [9]: inactive
outcome [2]: inactive
outcome [3]: inactive

ClC1=C(Cl)[C@]2(Cl)[C@@H]3[C@H]4C[C@H]([C@@H]5O[C@H]45)[C@@H]3[C@@]1(Cl)C2(Cl)Cl
AC50 [6]: 1.38 µM (active)
AC50 [7]: 1.4 µM (active)
outcome [2]: inactive
outcome [3]: inactive
outcome [4]: inactive
outcome [8]: inactive

COS(=O)(=O)OC
outcome [6]: inactive
outcome [7]: inactive
outcome [2]: inactive
outcome [3]: inactive
outcome [4]: inactive
outcome [8]: inactive

O=C(O)C(F)(F)C(F)(F)C(F)(F)C(F)(F)C(F)(F)C(F)(F)C(F)(F)C(F)(F)C(F)(F)F
outcome [1]: inactive
outcome [5]: inactive
outcome [2]: inactive
outcome [3]: inactive
outcome [4]: inactive

CCC(=O)O[C@H]1CC[C@H]2[C@@H]3CCC4=CC(=O)CC[C@]4(C)[C@H]3CC[C@]12C
AC50 [9]: 0.000508 µM (active)
outcome [1]: inactive
outcome [2]: inactive
outcome [3]: inactive

CCC(C)c1cc([N+](=O)[O-])cc([N+](=O)[O-])c1O (stereo unspecified)
AC50 [1]: 16 µM (active)
AC50 [5]: 2.91 µM (active)
outcome [6]: inactive
outcome [7]: inactive
outcome [2]: inactive
outcome [3]: inactive
outcome [8]: inactive

CC(c1ccc(O)cc1)(c1ccc(O)cc1)c1ccc(O)cc1
outcome [1]: inactive
outcome [5]: inactive
AC50 [6]: 3.97 µM (active)
AC50 [7]: 3.97 µM (active)
outcome [2]: inactive
outcome [3]: inactive
outcome [8]: inactive

Cc1ccccc1CO[C@@H]1C[C@@]2(C(C)C)CC[C@]1(C)O2
outcome [10]: inactive
outcome [9]: inactive
outcome [2]: inactive
outcome [3]: inactive

CCCCCCCCCc1ccc(O)cc1
AC50 [6]: 9.9 µM (active)
AC50 [7]: 9.87 µM (active)
outcome [2]: inactive
outcome [3]: inactive
outcome [4]: inactive
outcome [8]: inactive

O=C(NC(=O)c1c(F)cccc1F)Nc1cc(Cl)c(OC(F)(F)C(F)F)c(Cl)c1
outcome [10]: inactive
outcome [9]: inactive
outcome [6]: inactive
outcome [7]: inactive
outcome [2]: inactive
outcome [3]: inactive
outcome [4]: inactive
outcome [8]: inactive

COc1ccc(O)c(C(C)(C)C)c1
outcome [1]: inactive
outcome [5]: inactive
AC50 [6]: 3.04 µM (active) and 633 nM (active)
outcome [6]: inactive
AC50 [7]: 3.03 µM (active) and 679 nM (active)
outcome [7]: inactive
outcome [2]: inactive
outcome [3]: inactive
outcome [8]: inactive

Reference: PubChem BioAssay (EPA / NIEHS)
